# Legend:
# Assay in all cases: PBM binding z-score (relative to random genomic background probes); higher = stronger binding; sequences stand for … in GC…GCGATTGACAGCGTAGAATGAAGG
# [1] = tested on: FXR:RXRa (NR concentration 270 nM, RXRa partner concentration 90 nM)
# Method in brief: (§1)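 Scanned fluorescence from custom Agilent 4×180K protein-binding microarrays was regression-normalized. Binding z-scores use random background probes as reference. Ligand-free nuclear receptor dimers were incubated on the arrays for 1 h and detected with antibodies against each partner (one per run).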
# [2] = tested on: LXRa:RXRa (NR concentration 270 nM, RXRa partner concentration 90 nM)
# Method in brief: as §1
# [3] = tested on: LXRa homodimer (NR concentration 270 nM)
# Method in brief: as §1
# [4] = tested on: LXRb:RXRa (NR concentration 270 nM, RXRa partner concentration 90 nM)
# Method in brief: as §1
# [5] = tested on: LXRb homodimer (NR concentration 270 nM)
# Method in brief: as §1
# [6] = tested on: PPARa:RXRa (NR concentration 270 nM, RXRa partner concentration 90 nM)
# Method in brief: as §1
# [7] = tested on: PPARg:RXRa (NR concentration 180 nM, RXRa partner concentration 90 nM)
# Method in brief: as §1
# [8] = tested on: PPARg:RXRa 270nM:90nM, anti-RXR (NR concentration 270 nM, RXRa partner concentration 90 nM)
# Method in brief: as §1
# [9] = tested on: PPARg:RXRa 30nM:10nM, anti-RXR (NR concentration 30 nM, RXRa partner concentration 10 nM)
# Method in brief: as §1
# [10] = tested on: PPARg:RXRa 90nM:30nM, anti-RXR (NR concentration 90 nM, RXRa partner concentration 30 nM)
# Method in brief: as §1
# [11] = tested on: PPARg:RXRa DBDmut IVT, anti-RXR (DBD mutation: RXRa K156A/R161A, NR concentration 270 nM, RXRa partner concentration 90 nM)
# Method in brief: as §1
# [12] = tested on: PPARg:RXRa IVT, anti-PPARg (NR concentration 270 nM, RXRa partner concentration 90 nM)
# Method in brief: as §1
# [13] = tested on: PPARg DBDmut:RXRa IVT, anti-PPARg (DBD mutation: PPARg1 K132A/R137A, NR concentration 270 nM, RXRa partner concentration 90 nM)
# Method in brief: as §1
# [14] = tested on: PPARg DBDmut IVT, anti-PPARg (DBD mutation: PPARg1 K132A/R137A, NR concentration 270 nM)
# Method in brief: as §1
# [15] = tested on: PPARg homodimer (NR concentration 180 nM)
# Method in brief: as §1
# [16] = tested on: PXR:RXRa (NR concentration 270 nM, RXRa partner concentration 90 nM)
# Method in brief: as §1
# [17] = tested on: PXR homodimer (NR concentration 270 nM)
# Method in brief: as §1
# [18] = tested on: RARa:RXR (NR concentration 270 nM, RXRa partner concentration 90 nM)
# Method in brief: as §1
# [19] = tested on: RARa homodimer (NR concentration 270 nM)
# Method in brief: as §1
# [20] = tested on: RARb:RXRa (NR concentration 270 nM, RXRa partner concentration 90 nM)
# Method in brief: as §1
Sequence,PBM binding z-score [1],PBM binding z-score [2],PBM binding z-score [3],PBM binding z-score [4],PBM binding z-score [5],PBM binding z-score [6],PBM binding z-score [7],PBM binding z-score [8],PBM binding z-score [9],PBM binding z-score [10],PBM binding z-score [11],PBM binding z-score [12],PBM binding z-score [13],PBM binding z-score [14],PBM binding z-score [15],PBM binding z-score [16],PBM binding z-score [17],PBM binding z-score [18],PBM binding z-score [19],PBM binding z-score [20]
TCTTGTAGATGAATAGAGGTTAAGAAAGTGCGCT,1.46,3.5,0.638,1.98,0.559,1.93,0.366,2.17,3.31,2.67,2.5,1.18,0.58,0.95,0.765,3.01,0.505,1.86,1.12,1.01
AATACAGAGTCATCGTAGGCCAGAGTACGCACAG,0.102,0.331,-0.311,-0.227,-0.569,-0.149,0.955,0.273,-0.0148,0.175,0.0374,0.268,0.399,0.579,-0.714,-0.113,-0.387,-0.0799,0.026,0.17
TCTTGGAGATCAACAGGAGGTTAAGAAAGATCGA,0.373,1.25,-0.0581,0.942,-0.782,1.44,0.02,1.23,2.38,1.62,0.986,0.364,0.0727,0.526,-0.163,1.09,-0.208,1.41,-0.417,0.374
CCGACTGGGGCATAAGGTTAGCATAAGCCAGCCC,-0.404,-0.371,-0.738,-0.254,-1.19,1.04,1.7,2.32,0.353,1.83,3.03,2.86,-1.39,-1.75,-0.109,-0.447,-0.542,0.115,-0.345,1.12
ATCGAAAGGTCGAGGGTGAGTATACCCACCCGAA,4.29,3.45,0.143,2.57,0.248,4.67,3.72,4.25,1.3,3.04,-0.26,1.94,0.623,0.934,0.976,2.41,-0.393,3.41,0.53,4.09
CGAACAAGGTCAGAACAGGACAGTGAAGGATGAT,4.33,3.42,0.289,2.42,0.289,3.91,3.09,3.2,1.12,1.95,2.79,3.05,0.722,0.826,1.5,3.22,0.399,2.47,0.0836,4.31
ATCGAAAGGTCGAAGGTGTGTATACCCACCCGAA,3.46,3.02,0.143,2.37,0.416,4.08,2.6,3.32,1.5,2.35,-0.369,1.67,0.695,0.274,1.64,2.3,0.219,3.33,0.296,3.52
CCTACTGGGCCAAGGTCCTTGATCAGTCAAAGCA,-2.77,-0.638,-0.83,-0.659,-1.31,0.607,0.83,1.73,-0.152,0.845,3.51,3.4,-1.28,-1.15,-0.287,-0.74,-0.766,-0.787,-1.65,0.256
ATCTCTAGGTAAAGTTCAATGAAAGATCGATAGA,2.28,3.13,2.86,2.25,1.31,3.32,4.11,5.15,3.34,4.82,2.42,3.05,1.44,1.47,1.79,3.02,2.63,1.92,2.05,3.19
ATATGTAGGTTAAGGATCATTCAGGTTGGTTCGC,0.726,1.25,0.404,1.18,0.352,4.46,8.08,7.41,6.08,8.34,7.22,7.16,3.09,2.12,1.49,1.19,0.266,1.13,1.1,1.2
AGAACGAGTGCACGCTGAGTTGATAGCAGAGTAG,-0.478,-0.297,-0.632,-0.327,-1.13,0.0263,0.542,-0.2,-0.197,-0.307,-0.434,0.0753,0.194,-0.145,-0.176,0.739,0.603,-0.0592,-0.662,0.298
CCTAGTTGGTCAGGGTCACACACGCTATAGGTAC,3.57,3.05,0.771,3.33,0.27,4.17,3.28,3.51,1.5,2.6,1.32,2.77,0.391,0.0582,2.15,3.91,1.38,4.76,1.57,3.43
TAGCCTAGGTCAGATCGGGCCAGGATACGCTATA,1.61,1.02,-0.706,0.308,-0.62,1.68,0.718,0.623,-0.241,-0.042,-0.033,1.22,-0.531,-0.442,-0.135,0.771,-0.663,0.816,-1.26,3
TCTGCTAGGTCAGTTGGTCACCTAACGAGCTGCC,1.06,0.728,-0.345,0.685,0.632,1.69,1.03,2.1,1.38,1.75,2.8,3.77,1.37,0.817,0.461,0.216,-0.932,0.734,-1.21,3.44
GCGACTGGGGGATCAGCAGGTTACCATAACTTAA,0.383,0.523,0.0867,2.54,5.33,1.5,0.824,1.73,0.24,1.15,0.873,2.43,3.69,4.01,0.749,1.15,0.388,1.31,-0.462,0.688
CCTAGCAGGCCAAGGTCACTCAAGCATTTCGCTT,3.06,2.72,0.474,2.51,-0.42,3.34,1.14,2.44,-0.0507,1.65,2.14,1.93,-1.42,-0.849,1.92,3.35,0.64,3.65,0.757,3.55
TAGCCTAGGTCATGCGAGCCAGTATAGTGTCGGC,4.25,2.95,0.265,1.8,0.134,3.6,2.35,2.43,0.259,1.24,1.99,2.77,0.571,0.0763,1.17,1.38,-0.628,2.33,-0.182,3.72
CCTAGTTGGTCACGAGGTCACACACCGGATATGA,4.38,3.84,2.36,3.94,0.56,5,5.28,4.91,2.28,3.65,3.54,5.42,0.987,1.28,2.99,4.79,1.97,4.87,1.29,4.14
CAAACTAGTTCAAAGGTCAAAGTCGAGCCAACCA,7.5,6.94,5.57,6.5,2.97,7.02,11,9.72,11.8,11.7,3.06,5.87,1.03,1.34,6.05,6.85,3.08,8.58,3.93,5.27
TCTAGCAGGCCAGAGGGTAACTCAAGAGGTACGG,0.0239,-0.0819,-0.636,-0.399,-1.36,1.15,2.11,3.56,2.38,3.26,0.667,0.376,-0.698,-0.379,0.0885,-0.174,-0.643,-0.0159,-0.296,0.332
ACAGACAGGTGAGTGAACGTAACTCAGCTGGACG,-0.265,-0.366,-0.561,-0.436,-0.532,-0.0939,0.744,-0.203,-0.222,-0.308,0.689,0.457,0.319,-1.39,-0.743,-0.554,-0.547,-0.741,-0.186,0.247
GCGACTGGGGCAAAGCAGGTTACCATCAGGTTGG,0.219,0.0244,-0.624,0.0908,-1.13,1.24,0.987,1.13,-0.557,0.405,3.88,3.6,-0.221,-0.906,0.147,0.343,-0.136,0.899,-1.19,0.889
ATCTCTAGCTAACAAGTTCAGTGAAAGAGAGGAC,0.604,0.71,0.538,0.504,0.838,0.381,0.2,-0.0606,0.335,0.17,-0.615,0.373,0.64,1.17,0.988,1.36,1.62,0.744,1.13,1.15
ACTCGGAGGACAAAGGTCATAGCTACGCCAGTGA,6.1,5.52,4.19,4.73,0.856,6.18,8.47,7.15,6.46,8.09,1.2,4.45,0.463,0.599,3.32,5.22,0.775,5.76,1.36,4.83
TCTTGTAGATGAACAGGAGGTTAAGAAAGATCGA,0.551,0.82,-0.0533,0.712,-0.35,0.923,0.119,1.32,2.89,2.02,1.53,0.277,0.804,0.789,0.0799,0.598,-0.154,0.883,0.212,0.279
ATCTCTACGTAAAAGTTCAGTGAATCCCGAGGAT,0.535,1.12,1.27,0.881,1.33,0.835,0.595,1.55,0.654,1.25,-0.177,0.157,1.69,2.47,0.954,1.69,1.8,0.802,1.16,2.35
GCTACAGGGTCAGCTAGAGGCCAGAGTATGGAAA,4.62,2.54,-0.26,2.36,-0.67,4.6,2.79,2.91,0.541,1.78,1.26,1.75,-0.627,-0.389,1.43,3.1,-0.36,4,-0.208,4.32
CGTCAAAGTTCAAGGTAACGTAGCAGAAAGCAGC,6.17,5.74,2.69,3.38,0.96,4.55,4.28,5.21,2.09,4.31,0.831,2.13,0.429,0.415,4.56,4.44,3.02,3.64,2.42,5.1
CCGAGTAGGTTATGGGGCATTAAGGCAACGGTGA,0.273,0.355,0.112,0.489,0.086,1.94,3.57,4.37,2.35,3.99,3.03,3.54,-0.853,-0.637,1.15,-0.0362,-0.296,0.648,0.0185,0.818
